The record followed here is PubChem BioAssay (Tox21).

A number with no mark means an inactive call. Inconclusive results are not listed. Activity calls are given as the source filed them. Unless noted, calls come from the whole dose curve.

A short description of experiment [1]: Nuclear factor erythroid 2-related factor 2/antioxidant responsive element (Nrf2/ARE) small molecule agonists: qHTS cell viability counter screen in human keratinocytes (AID 1919968; active = well fitted curve in the direction sought with a large enough effect in the repeat runs; an effect the other way counts as inactive or inconclusive; note: nearly all actives have a fitted effect of over 55% in size; note: potency is the fitted concentration of half-maximal effect). The procedure, abridged: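 Cells of the KeratinoSens line were plated at 1,500 per well and left for 5 h before compound transfer from DMSO stocks. After a 23 h incubation (37 C, 5% CO2), CellTiter-Fluor was added. Signal was taken as fluorescence intensity 1 h later.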
A general note: qHTS replaces the single test concentration by a dilution series.

Experiment [2] is described as follows: Nuclear factor erythroid 2-related factor 2/antioxidant responsive element (Nrf2/ARE) small molecule agonists: luciferase reporter gene qHTS assay in human keratinocytes (AID 1919969). Note: nearly all actives have a fitted effect of over 35% in size.
For experiment [3], the target named is Gonadotropin-releasing hormone receptor (Homo sapiens) (UniProt P30968). The experiment in a line: Human gonadotropin-releasing hormone receptor (GnRHR) small molecule agonists, calcium flux assay in GnRHR-HEK293 cells (AID 1920063). Note: nearly all actives have a fitted effect of over 35% in size. Note: potency is the fitted concentration of half-maximal effect. The procedure, abridged:
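Compounds dissolved in DMSO are pin-transferred onto dye-loaded GnRHR-HEK293 cells, which were seeded 18 h before at 37 C/5% CO2. Calcium signal is read as fluorescence intensity at 1 s intervals for 3 min.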
In general terms: A change in cytosolic calcium serves as a functional read-out for many receptors and channels.

The target in experiment [4] is KiSS-1 receptor (Homo sapiens) (UniProt Q969F8). Put plainly: Human kisspeptin (KISS1R) small molecule agonists, calcium flux assay in KISS1R-HEK293 cells (AID 1920064; active = well fitted curve in the direction sought with a large enough effect in the repeat runs; an effect the other way counts as inactive or inconclusive). Put shortly:
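Cell line: HEK293, stable human KISS1R. Dye loading 1 h at 37 C after 18 h culture. Read: kinetic fluorescence, 480/540 nm, 3 min at 1 s intervals.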

Experiment [5] can be described thus: G protein-coupled receptor (GPCR) small molecule agonists, calcium flux assay: HEK293 wild type cell line counter screen (AID 1920065). Put shortly:
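Tox21 10K compounds, 15 concentrations each in triplicate, pin-transferred in DMSO onto dye-loaded cells; kinetic read at 480/540 nm for 3 min, 1 s intervals.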

Experiment [6] is described as follows: p53 small molecule agonists, cell-based qHTS assay with human liver microsomes: qHTS cell viability counter screen (AID 1963579). Note: nearly all actives have a fitted effect of over 45% in size. The procedure, abridged: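 Metabolically activated exposure: compounds, human liver microsomes and NADPH (0.5 mg/mL final apiece) were added to p53RE-bla cells seeded 5 h earlier, left 16 h at 37 C, and then assessed for viability by CellTiter-Glo luminescence.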

Experiment [7] in a line: p53 small molecule agonists, cell-based qHTS assay with rat liver microsomes: qHTS cell viability counter screen (AID 1963580). Note: nearly all actives have a fitted effect of over 45% in size. Put shortly: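 Rat liver microsome (0.5 mg/mL final) and NADPH (0.5 mg/mL final) co-incubation with compounds for 16 h at 37 C on HCT-116 p53RE-bla cells; cytotoxicity taken from intracellular ATP luminescence.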
A short description of experiment [8]: p53 small molecule agonists, cell-based qHTS assay: qHTS cell viability counter screen (AID 1963581). Note: nearly all actives have a fitted effect of over 45% in size. Put shortly: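 ATP content measured by luminescence in HCT-116 p53RE-bla cells treated 16 h at 37 C, same wells as the reporter screen.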
For experiment [9], the target named is 5-hydroxytryptamine receptor 2A (Homo sapiens) (UniProt P28223). The experiment in a line: 5-hydroxytryptamine receptor 2A (HTR2A) small molecule agonists, cell-based qHTS assay (AID 1963587). Note: nearly all actives have a fitted effect of over 30% in size. Put shortly: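 Kinetic calcium-flux fluorescence (2 min, 1 sec intervals) after compound addition in agonist mode. HTR2A-CHO cells were cultured 18 h, then dye-loaded 1 h at 37 C.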

For experiment [10], the target named is Muscarinic acetylcholine receptor M1 (Homo sapiens) (UniProt P11229). The experiment in a line: Cholinergic receptor muscarinic 1 (CHRM1) small molecule antagonists, cell-based qHTS assay (AID 1963588). Note: nearly all actives have a fitted effect of over 40% in size. Note: potency is the fitted concentration of half-maximal effect. The procedure, abridged: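 Compounds were tested at 15 concentrations in three independent runs. Dye-loaded CHRM1-CHO cells were exposed 5 min at room temperature before stimulation by acetylcholine added at 50nM. Intracellular calcium was read kinetically on FDSS for 3 min.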

The target is the same in experiment [11]. The experiment in a line: Cholinergic receptor muscarinic 1 (CHRM1) small molecule agonists, cell-based qHTS assay (AID 1963589). Note: nearly all actives have a fitted effect of over 35% in size. The procedure, abridged:
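Homogeneous fluorescence calcium flux, agonist mode. Human M1-expressing CHO cells; compound dosed at 15 concentrations, three independent runs; signal sampled every 1 sec.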

A short description of experiment [12]: cAMP Responsive Elements (CRE) small molecule agonists, cell-based qHTS assay (AID 1963590). The procedure, abridged:
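HEK 293T cells stably bearing CRE-bla were plated at 2,000 cells per well and rested 18 h. Compounds, positive controls or DMSO were added for 3 h at 37 C. LiveBLAzer B/G substrate was then loaded for 2 h at room temperature.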

Experiment [13] is described as follows: cAMP Responsive Elements (CRE) small molecule antagonists, cell-based qHTS assay (AID 1963591; active = well fitted inhibition curve with a large enough effect in the signal ratio in the repeat runs, not every such curve was filed as active; the % refers to the signal ratio). The procedure, abridged: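 First, CRE-bla HEK293T cells settled 18 h at 37 C. Next, compound and 0.25 uM final NKH477 were applied for 3 h. Last, LiveBLAzer B/G substrate was loaded for 2 h at room temperature.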
Experiment [14] has as its target Beta-2 adrenergic receptor (Homo sapiens) (UniProt P07550). Put plainly: Adrenergic beta2 receptor (ADRB2) small molecule antagonists, cell-based qHTS assay (AID 1963592). Note: series mostly up to about 92 µM; nearly all actives have a fitted effect of over 50% in size. Put shortly: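 Assay format: CHO-ADRB2 cells, 18-20hr seeding at 37C/5% CO2, then compound plus 1nM isoproterenol agonist mix for 0.5hr RT. Homogeneous time-resolved fluorescence cAMP detection after 1hr, expressed as 665/615 nm ratio.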

The target is the same in experiment [15]. Put plainly: Adrenergic beta2 receptor (ADRB2) small molecule agonists, cell-based qHTS assay (AID 1963593).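 Note: CHO cells stably overexpressing human ADRB2.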 Put shortly: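 CHO cells stably over-expressing ADRB2 were plated overnight at 37C, then dosed with compounds plus a stimulation mix containing 100uM IBMX and 25uM Ro-20-1724 for 0.5hr at room temperature. cAMP was measured by HTRF competition, 1hr.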

The target in experiment [16] is D(2) dopamine receptor (Homo sapiens) (UniProt P14416). Put plainly: Dopamine D2 receptor (DRD2) small molecule agonists, cell-based qHTS assay (AID 1963594). Note: nearly all actives have a fitted effect of over 35% in size. The procedure, abridged:
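cAMP accumulation in DRD2-HEK293 cells measured by HTRF after 1 h detection; compounds added 10 min before NKH477 (200nM […]) forskolin-analogue stimulation, 30 min at room temperature, with Ro20-1724 present at 0.1 mM final.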

For experiment [17] the target is unchanged. The experiment in a line: Dopamine D2 receptor (DRD2) small molecule antagonists, cell-based qHTS assay (AID 1963595; active = well fitted inhibition curve with a large enough effect in the signal ratio in the repeat runs, with a control signal flat; the % refers to the signal ratio). The procedure, abridged:
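In this cell-based antagonist screen, compounds act for 10 min at room temperature before a 30 min challenge with 12 nM quinpirole and 200 nM NKH477. cAMP is quantified by HTRF competition in DRD2-HEK293 cells containing 0.1 mM Ro20-1724.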

Chain of 5-hydroxytryptamine receptor 2A (Homo sapiens) (P28223 whole entry, looked up): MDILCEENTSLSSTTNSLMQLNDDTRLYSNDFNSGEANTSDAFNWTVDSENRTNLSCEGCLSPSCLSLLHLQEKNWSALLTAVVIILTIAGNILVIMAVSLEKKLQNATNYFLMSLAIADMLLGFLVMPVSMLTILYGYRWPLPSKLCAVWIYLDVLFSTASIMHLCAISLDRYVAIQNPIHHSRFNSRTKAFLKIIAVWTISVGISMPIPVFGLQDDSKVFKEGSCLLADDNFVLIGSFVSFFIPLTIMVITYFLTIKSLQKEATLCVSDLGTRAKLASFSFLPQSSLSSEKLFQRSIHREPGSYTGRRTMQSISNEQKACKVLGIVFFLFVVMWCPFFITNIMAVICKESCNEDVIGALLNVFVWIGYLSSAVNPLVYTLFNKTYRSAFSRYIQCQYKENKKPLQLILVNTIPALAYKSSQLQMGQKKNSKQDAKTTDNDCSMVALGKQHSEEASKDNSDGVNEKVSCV
Chain of Gonadotropin-releasing hormone receptor (Homo sapiens) (P30968 whole entry, looked up): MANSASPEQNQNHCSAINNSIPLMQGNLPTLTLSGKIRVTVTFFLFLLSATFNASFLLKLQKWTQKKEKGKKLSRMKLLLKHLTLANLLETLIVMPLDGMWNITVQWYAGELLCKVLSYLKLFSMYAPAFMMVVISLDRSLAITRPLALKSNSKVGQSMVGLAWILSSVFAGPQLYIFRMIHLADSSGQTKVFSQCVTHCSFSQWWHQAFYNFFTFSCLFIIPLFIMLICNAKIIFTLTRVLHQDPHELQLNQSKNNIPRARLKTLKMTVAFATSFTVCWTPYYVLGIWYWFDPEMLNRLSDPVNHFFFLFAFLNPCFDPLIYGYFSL
Chain of Muscarinic acetylcholine receptor M1 (Homo sapiens) (P11229 whole entry, looked up): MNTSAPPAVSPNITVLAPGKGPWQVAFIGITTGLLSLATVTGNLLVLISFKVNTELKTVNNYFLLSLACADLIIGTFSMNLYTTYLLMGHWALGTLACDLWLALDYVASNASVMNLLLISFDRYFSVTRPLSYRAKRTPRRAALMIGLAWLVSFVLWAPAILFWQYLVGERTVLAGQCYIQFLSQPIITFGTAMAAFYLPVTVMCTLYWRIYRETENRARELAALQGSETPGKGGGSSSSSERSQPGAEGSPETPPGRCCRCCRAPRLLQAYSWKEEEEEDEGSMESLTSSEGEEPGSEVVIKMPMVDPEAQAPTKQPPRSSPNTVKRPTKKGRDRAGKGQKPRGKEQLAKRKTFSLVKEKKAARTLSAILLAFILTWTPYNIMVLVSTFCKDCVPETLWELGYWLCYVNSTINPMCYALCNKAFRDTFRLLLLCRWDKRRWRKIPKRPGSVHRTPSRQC
Chain of D(2) dopamine receptor (Homo sapiens) (P14416 whole entry, looked up): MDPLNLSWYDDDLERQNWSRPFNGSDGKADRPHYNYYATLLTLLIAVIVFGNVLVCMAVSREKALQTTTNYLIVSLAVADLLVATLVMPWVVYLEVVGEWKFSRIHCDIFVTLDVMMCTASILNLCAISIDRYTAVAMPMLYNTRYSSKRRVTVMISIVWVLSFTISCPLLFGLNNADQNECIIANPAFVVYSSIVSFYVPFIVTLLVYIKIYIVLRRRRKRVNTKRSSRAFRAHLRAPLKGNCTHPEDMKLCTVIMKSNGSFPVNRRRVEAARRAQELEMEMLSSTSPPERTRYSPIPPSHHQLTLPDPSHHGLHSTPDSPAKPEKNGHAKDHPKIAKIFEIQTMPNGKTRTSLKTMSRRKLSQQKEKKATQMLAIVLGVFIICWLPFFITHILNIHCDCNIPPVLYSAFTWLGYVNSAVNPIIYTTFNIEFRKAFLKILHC
Chain of Beta-2 adrenergic receptor (Homo sapiens) (P07550 whole entry, looked up): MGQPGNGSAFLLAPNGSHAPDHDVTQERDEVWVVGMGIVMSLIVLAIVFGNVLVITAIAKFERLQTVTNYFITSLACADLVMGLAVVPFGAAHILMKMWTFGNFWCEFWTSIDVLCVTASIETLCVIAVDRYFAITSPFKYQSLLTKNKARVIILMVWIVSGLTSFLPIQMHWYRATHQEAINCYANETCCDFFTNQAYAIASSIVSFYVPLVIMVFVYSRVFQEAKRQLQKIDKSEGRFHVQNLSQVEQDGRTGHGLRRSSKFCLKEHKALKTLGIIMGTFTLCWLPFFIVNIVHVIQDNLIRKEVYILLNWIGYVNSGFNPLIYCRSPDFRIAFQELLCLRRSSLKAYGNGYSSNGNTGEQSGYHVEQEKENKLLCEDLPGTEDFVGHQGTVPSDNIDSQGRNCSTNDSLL
Chain of KiSS-1 receptor (Homo sapiens) (Q969F8 whole entry, looked up): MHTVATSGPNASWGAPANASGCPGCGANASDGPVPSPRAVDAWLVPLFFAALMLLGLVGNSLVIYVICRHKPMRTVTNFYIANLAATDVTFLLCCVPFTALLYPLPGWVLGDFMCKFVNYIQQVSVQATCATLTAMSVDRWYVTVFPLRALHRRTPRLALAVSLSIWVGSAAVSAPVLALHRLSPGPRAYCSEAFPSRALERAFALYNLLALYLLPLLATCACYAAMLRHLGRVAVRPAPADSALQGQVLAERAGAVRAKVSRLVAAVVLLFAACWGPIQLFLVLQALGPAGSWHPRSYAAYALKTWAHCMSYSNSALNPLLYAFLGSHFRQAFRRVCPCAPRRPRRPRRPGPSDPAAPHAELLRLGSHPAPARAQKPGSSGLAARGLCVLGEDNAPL

Consider `CC1CC(OC(=O)C(O)c2ccccc2)CC(C)(C)N1C` (configuration not stated), for which the Potency entry in experiment [1], in [2], in experiment [3], in experiment [4], in [5] and in [6] was “inactive” throughout. Further, the Potency result in experiment [7], in experiment [8], in experiment [9], in [11], in [12] and in [13] was “inactive” each time. In addition, the Potency entry in experiment [14], in experiment [15], in experiment [16] and in experiment [17] was “inactive” throughout. Besides, the Potency in experiment [10] was 0.41 µM (active).
For the compound `CCOC(=O)c1ccc(C#Cc2ccc3c(c2)C(C)(C)CCS3)nc1`, the Potency result in experiment [1], in experiment [2], in experiment [3], in [4], in [5] and in [6] was “inactive” throughout. Further, the Potency entry in experiment [7], in experiment [8], in [9], in experiment [14], in [15] and in experiment [16] was “inactive” each time.
As to `Cc1ccc(S(=O)(=O)NC(=O)NC2CCCCC2)cc1`, the Potency entry in [1], in experiment [2], in experiment [3], in experiment [4], in experiment [5] and in experiment [6] was “inactive” throughout. Also, the Potency result in experiment [7], in experiment [8], in experiment [9], in [10], in [11] and in experiment [12] was “inactive” in each case. In addition, the Potency entry in experiment [13], in experiment [14], in experiment [16] and in [17] was “inactive” throughout.
As to `COC(=O)[C@@H]1CC2=CC(=O)CC[C@]2(C)[C@@]23O[C@@H]2C[C@@]2(C)[C@@H](CC[C@@]24CCC(=O)O4)[C@H]13`, the Potency result in experiment [1], in experiment [2], in experiment [3], in [4], in experiment [5] and in experiment [6] was “inactive” each time. In addition, the Potency result in experiment [7], in experiment [8], in experiment [9], in experiment [10], in experiment [11] and in experiment [12] was “inactive” throughout. Besides, the Potency entry in experiment [13], in experiment [14], in [15], in experiment [16] and in experiment [17] was “inactive” throughout.
As to `CC(C)(CO)[C@@H](O)C(=O)NCCCO`, the Potency result in experiment [1], in [2], in experiment [3], in experiment [4], in experiment [5] and in [6] was “inactive” throughout. Also, the Potency result in experiment [7], in experiment [8], in experiment [12], in experiment [13], in experiment [14] and in experiment [15] was “inactive” in each case. Further, the Potency result in experiment [16] and in [17] was “inactive” each time.
On to `COc1ccnc(CS(=O)c2nc3ccc(OC(F)F)cc3[nH]2)c1OC` (configuration not stated), for which the Potency result in experiment [1], in [2], in experiment [3], in experiment [4], in experiment [5] and in experiment [6] was “inactive” each time. Moreover, the Potency entry in experiment [7], in experiment [8], in experiment [12], in [13] and in experiment [16] was “inactive” each time.
As to `O=C(N[C@@H](c1ccccc1)[C@@H]1CCCCN1)c1cccc(C(F)(F)F)c1Cl`, the Potency in experiment [1] was 43.3 µM (active); in experiment [3], 38.9 µM (active). Besides, the Potency entry in [2], in [4], in experiment [5], in experiment [6], in [7] and in [8] was “inactive” each time. The Potency result in experiment [10], in [11], in experiment [14], in experiment [16] and in experiment [17] was “inactive” throughout.
Take `COc1ccnc(CS(=O)c2nc3cc(OC(F)F)ccc3[nH]2)c1OC` (configuration not stated): the Potency result in experiment [1], in [2], in experiment [3], in [4], in experiment [5] and in experiment [6] was “inactive” each time. The Potency entry in experiment [7], in [8], in experiment [12], in experiment [14], in experiment [15] and in [16] was “inactive” in each case. For the same compound, the Potency result in [17] is “inactive”.
Take `CO/N=C(/C(=O)N[C@@H]1C(=O)N2C(C(=O)[O-])=C(C[n+]3ccn4ncccc43)CS[C@H]12)c1nsc(N)n1`: the Potency result in experiment [1], in experiment [2], in experiment [3], in experiment [4], in experiment [5] and in experiment [6] was “inactive” throughout. Also, the Potency entry in experiment [7], in experiment [8], in experiment [9], in experiment [10], in experiment [11] and in [12] was “inactive” each time. Further, the Potency entry in [13], in experiment [14], in experiment [16] and in experiment [17] was “inactive” throughout.
`Cn1c(=O)c2c(ncn2CC2OCCO2)n(C)c1=O`: the Potency result in [1], in [2], in [3], in experiment [4], in [5] and in experiment [6] was “inactive” in each case. Also, the Potency entry in [7], in experiment [8], in experiment [12], in experiment [13], in experiment [14] and in experiment [15] was “inactive” throughout. Further, in experiment [16], the Potency entry was “inactive”.
On to `COc1cc2nc(N(C)CCCNC(=O)C3CCCO3)nc(N)c2cc1OC` (configuration not stated), for which the Potency result in [1], in experiment [2], in experiment [3], in [4], in experiment [5] and in experiment [6] was “inactive” in each case. Moreover, the Potency entry in experiment [7], in experiment [8], in experiment [9], in [10], in experiment [11] and in experiment [13] was “inactive” each time. Besides, the Potency result in experiment [14], in experiment [15], in experiment [16] and in experiment [17] was “inactive” in each case.
In the case of `Cc1onc(-c2ccccc2)c1-c1ccc(S(N)(=O)=O)cc1`, the Potency result in experiment [1], in experiment [2], in [3], in experiment [4], in experiment [5] and in experiment [6] was “inactive” each time. In addition, the Potency entry in experiment [7], in experiment [8], in [12], in experiment [13], in experiment [14] and in experiment [16] was “inactive” throughout. The Potency entry in experiment [17] was “inactive”.
Regarding `NCCCN1CCOCC1`, the Potency entry in experiment [1], in [2], in [3], in experiment [4], in [5] and in experiment [6] was “inactive” in each case. In addition, the Potency result in [7], in [8], in experiment [9], in experiment [10], in experiment [11] and in [12] was “inactive” throughout. The Potency entry in experiment [13], in [14], in experiment [16] and in experiment [17] was “inactive” throughout.
